By inhibition is commonly meant the drop in the measured response relative to a control, in per cent.

Activity calls are given as the source filed them. The rule behind the calls is not given here.

This test deals with Pantothenate synthetase (Mycobacterium tuberculosis (strain ATCC 25618 / H37Rv)) (UniProt P9WIL5). Kind of test: Recombinant Mtb pantothenate synthetase (PanC) inhibitors, coupled enzyme, confirmatory (AID 375).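 Note: 0% = full reaction with vehicle and 100% = no enzyme background.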 The conditions noted are these: coupled enzyme assay; at 10 µM, stronger effect = higher value.
Pantothenate synthetase (Mycobacterium tuberculosis (strain ATCC 25618 / H37Rv)), sequence (P9WIL5 whole entry, looked up): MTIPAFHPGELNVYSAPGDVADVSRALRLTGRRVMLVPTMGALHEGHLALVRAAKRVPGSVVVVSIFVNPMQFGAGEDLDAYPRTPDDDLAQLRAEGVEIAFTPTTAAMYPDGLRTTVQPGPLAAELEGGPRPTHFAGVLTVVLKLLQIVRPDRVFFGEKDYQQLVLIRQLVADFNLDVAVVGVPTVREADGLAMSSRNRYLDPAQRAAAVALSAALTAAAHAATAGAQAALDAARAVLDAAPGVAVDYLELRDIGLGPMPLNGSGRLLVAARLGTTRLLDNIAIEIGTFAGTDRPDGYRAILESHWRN
For the compound `COc1ccccc1-c1nc2n(n1)C(c1cccs1)C(C(=O)Nc1cccnc1)=C(C)N2` (stereo not given), the inhibition was 0% (inactive). Regarding `COc1ccc(OC)c(S(=O)(=O)Nc2ccccc2SC)c1`, the inhibition is 3% (inactive). On to `Cc1cccc(CN2CCN(C(c3ccccc3)c3ccc(Cl)cc3)CC2)c1` (stereo not given), for which the inhibition is 11% (inactive). Take `c1c2c(cc3sc(N4CCCCC4)nc13)OCCO2`: the inhibition was 4% (inactive). Next, `COc1cccc(-c2nc(CS(=O)(=O)CC(=O)N3CCc4ccccc4C3)c(C)o2)c1`: 4% (inactive); `COc1ccccc1N1CCN(c2cc(=O)n(Cc3ccc(F)cc3)c(=O)[nH]2)CC1`: 0% (inactive); `O=C(c1ccc(S(=O)(=O)N2CCOCC2)cc1)N(c1ccc(F)cc1)C1C=CS(=O)(=O)C1` (stereo not given): 0% (inactive).

With `Brc1ccc2[nH]c3nc(SCCN4CCOCC4)nnc3c2c1`, the inhibition is 0% (inactive). Consider `COc1ccc(OC)c(C(=O)c2nc3c(n2O)CCCCC3)c1`, for which the inhibition is 0% (inactive). As to `CCc1nnc(NC(=O)C2CC(=O)N(Cc3ccco3)C2)s1` (stereo not given), the inhibition was 0% (inactive). On to `COc1cc(OC)nc(NC(=O)CSc2nc3ccccc3o2)n1`, for which the inhibition is 11% (inactive). Turning to `CCOc1cc(C2C3=C(CCCC3=O)N(C)C3=C2C(=O)CCC3)cc(Cl)c1O`, the inhibition is 0% (inactive). `Cc1ccc(C)c(N(CC(=O)NCc2ccco2)C(=O)CCC(=O)Nc2ccccn2)c1`: the inhibition was 0% (inactive). Next, `COC(=O)c1ccccc1S(=O)(=O)N(CCCN1CCOCC1)Cc1cccs1`: 0% (inactive); `CCCC(=O)O[C@]1(C(=O)COC(C)=O)CC[C@H]2[C@@H]3C[C@H](F)C4=CC(=O)C=C[C@]4(C)[C@@]3(F)[C@@H](O)C[C@@]21C`: 0% (inactive); `Cc1cc(C(=O)CSCCCn2c(=O)[nH]c3ccccc32)c(C)n1C`: 2% (inactive). In the case of `CC(NCCC(c1ccccc1)c1ccccc1)c1ccccc1` (stereo not given), the inhibition is 0% (inactive).

As to `COC(=O)c1[nH]c2ccccc2c1NS(=O)(=O)c1ccc(OC)cc1OC`, the inhibition is 3% (inactive). As to `O=C(c1ccc(CNS(=O)(=O)c2cccc(C(F)(F)F)c2)cc1)N1CCOCC1`, the inhibition is 0% (inactive). As to `O=C(Nc1cccnc1)c1noc2c1CCCCC2`, the inhibition is 0% (inactive).

On to `Cc1c(N(C)C)nc2ccccc2c1N`, for which the inhibition was 0% (inactive).

With `CCCCCCC1/C(=N/O)CCC1C(=O)OC` (stereo not given), the inhibition is 0% (inactive). For the compound `Cc1cc(C)n(-c2nc(C)nc3c2cnn3-c2ccccc2)n1`, the inhibition was 0% (inactive). As to `CC(C)CC(c1nnnn1C1CCCC1)N1CCN(c2ccccc2F)CC1` (stereo not given), the inhibition was 0% (inactive). Then `O=C(Oc1ccccc1)c1cccc(COC(=O)c2cnccn2)c1`, with 5% (inactive).

In the case of `CC(=O)c1ccc(NC(=O)c2noc3c2CCCCC3)cc1`, the inhibition is 1% (inactive). Turning to `Cc1cc(N2CCC3(CC2)OCCO3)n2nc(C)c(-c3ccc(Cl)cc3)c2n1`, the inhibition was 8% (inactive). Regarding `CC1(C)S[C@@H]2[C@H](NC(=O)Cc3ccccc3)C(=O)N2[C@H]1C(=O)O`, the inhibition is 6% (inactive). For the compound `O=S(=O)(NCC1CCCO1)c1ccc2c(c1)OCCO2` (stereo not given), the inhibition was 0% (inactive).

Regarding `O=C(Cn1c(=O)n(CC2CCCO2)c(=O)c2ccccc21)c1ccccc1` (stereo not given), the inhibition was 0% (inactive).

As to `CCn1nc(CC(=O)Nc2nnc(CC(=O)N3CCCCC3)s2)c2ccccc2c1=O`, the inhibition is 0% (inactive). For `CCCC(=O)Nc1nnc(CC(=O)OCC)s1`, the inhibition is 3% (inactive). Regarding `CCOC(=O)c1nnn(CC(=O)Nc2cccc(OC)c2)c1C(=O)OCC`, the inhibition is 9% (inactive). Take `Cc1nn(CC(O)Cn2c3c(c4ccccc42)CCN(C)C3=O)c(C)c1Br` (stereo not given): the inhibition was 7% (inactive).

On to `COc1ccc(CCn2c(=N)c(C#N)cc3c(=O)n4ccccc4nc32)cc1`, for which the inhibition was 0% (inactive). In the case of `O=C(COC(=O)Cc1cccc(C(F)(F)F)c1)NCC1CCCO1` (stereo not given), the inhibition was 3% (inactive). With `CCCn1nc(NS(=O)(=O)c2ccccc2)c2cc3ccccc3nc21`, the inhibition was 1% (inactive).

Take `O=c1c2ccccc2[nH]c(=S)n1CCN1CCC(=C(c2ccc(F)cc2)c2ccc(F)cc2)CC1`: the inhibition is 4% (inactive).

For `COc1ccc(C(=O)NCCCCCC(=O)O)cc1OC`, the inhibition is 0% (inactive). Next, `Cc1cc(-n2c(C)cc(C(=O)CSc3nc4ccccc4c(=O)n3Cc3ccco3)c2C)no1`: 0% (inactive).
